The list is not random: actives were taken first. Their share in the collection is about 2%.
MsrA act = bovine MsrA enzyme activators, primary screen, biochemical, absorbance, HTS. hit rate 0.3% among 360,000. AID 602163, 2012. purified bovine MsrA, absorbance read-out. Methionine sulfoxide reductase A (Bos taurus). activation, % at 10.6 µM; in the data active = activation above about 7.5%
SUMO Mot1 rescue = yeast Mot1-301 growth rescue at high temperature, primary screen, SUMOylation pathway inhibitor project, S. cerevisiae, ATP luminescence, 38.5C. S. cerevisiae Mot1-301 growth rescue; percent above DMSO median, 100 means doubled. growth rescue, % at 18.8 µM. hit rate 1% among 320,000. AID 2716, 2010;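 active = every valid replicate shows activation above 250% relative to neutral control wells; inactive = the rest, any valid replicate at or below 250%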
MsrA inhibitor = bovine MsrA enzyme inhibitors, primary screen, biochemical, absorbance, HTS | Methionine sulfoxide reductase A (Bos taurus) | purified bovine MsrA, absorbance read-out | inhibition, % at 15.5 µM | hit rate 0.75% among 360,000; in the data active = inhibition above about 4.5%
PKA-R2B activ = activators of PKA-R2B holoenzyme, primary screen, biochemical, fluorescence polarization, Cy5-IP20, human. hit rate 0.079% among 340,000. PKA-R2B holoenzyme dissociation; R2B truncated from residue 108, S112A mutant; 0% DMSO only, 100% 113 µM cGMP. activation, % at 11.4 µM. cAMP-dependent protein kinase catalytic subunit beta (Homo sapiens) + cAMP-dependent …;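 active = activation above a cutoff set at the mean over all compounds plus 3 SD, cut at about 18% in these data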;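 note: higher means more holoenzyme dissociation and a rise in polarization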
Target sequence (P31323 whole entry, looked up, other chains not shown, the tested form may be a part): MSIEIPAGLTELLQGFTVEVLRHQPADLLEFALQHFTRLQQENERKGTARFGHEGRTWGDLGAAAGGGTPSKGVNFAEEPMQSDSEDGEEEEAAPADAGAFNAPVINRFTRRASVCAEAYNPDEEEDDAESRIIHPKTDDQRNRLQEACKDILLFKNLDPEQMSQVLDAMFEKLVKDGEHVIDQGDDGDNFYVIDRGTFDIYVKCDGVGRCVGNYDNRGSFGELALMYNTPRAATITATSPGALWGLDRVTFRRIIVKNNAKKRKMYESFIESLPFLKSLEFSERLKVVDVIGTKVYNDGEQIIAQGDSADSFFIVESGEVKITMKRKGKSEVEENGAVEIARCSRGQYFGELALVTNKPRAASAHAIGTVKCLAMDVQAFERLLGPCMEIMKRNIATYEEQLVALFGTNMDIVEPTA
PKA-R1A activ = activators of PKA-R1A holoenzyme, primary screen, biochemical, fluorescence polarization, Cy5-IP20, bovine R1A, mouse PKAc | cAMP-dependent protein kinase type I-alpha regulatory subunit (Bos taurus) + … | PKA-R1A dissociation; scaled: DMSO 0%, 113 µM cGMP 100% | activation, % at 11.4 µM | hit rate 0.083% among 340,000 | AID 504707, 2011;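 active = percent activation above the mean of all tested compounds plus 3 SD, cut at about 19% in these data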;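 note: higher means more PKAc released from R1A so a rise in polarization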
Of the large screens only hits and unclear results are named; the others gave an inactive call.

CNC(=S)NNC(=O)c1cccn(Cc2ccc(Cl)cc2Cl)c1=O	SUMO Mot1 rescue 336 (no result: MsrA act, PKA-R2B activ, PKA-R1A activ)
CCCCCCCCN1C(=O)[C@@H](CC(=O)N2CCCC2)C[C@@]2(C(=O)OC)C1=C[C@H](C1CCCC1)O[C@@H]2C	none (no result: MsrA act, SUMO Mot1 rescue, PKA-R2B activ, PKA-R1A activ)
CC1=C(C#N)C(=O)NC(=O)/C1=C\c1ccc(-c2cc(C)c(C)cc2[N+](=O)[O-])o1	MsrA inhibitor 9.0 (no result: SUMO Mot1 rescue)
COc1ccc(C2C(C(=O)c3ccco3)=C(O)C(=O)N2CCN2CCOCC2)cc1 (stereo unspecified)	none
CCc1nnc(NC(=O)CSc2nnc(Cc3ccccc3)n2Cc2ccccc2)s1	none
CN(C)c1ccc(C(=O)NCC2CCN(C(=O)C(=O)c3cccs3)CC2)cc1	none (no result: MsrA act, SUMO Mot1 rescue, PKA-R2B activ, PKA-R1A activ)
O=C(N=Nc1c(O)[nH]c2ccc([N+](=O)[O-])cc12)c1ccccc1Cl	none
Cc1[nH]c2ccccc2c1CC(=O)Nc1ccc(Nc2cccnc2)c(-c2cc(F)cc(F)c2)c1	none (no result: MsrA act, SUMO Mot1 rescue, PKA-R2B activ, PKA-R1A activ)
O=S(=O)(c1ccccc1)N1CCCc2nc(-c3ccc(Br)cc3)ccc21	none (no result: MsrA act, SUMO Mot1 rescue, PKA-R2B activ, PKA-R1A activ)
CCCCCCCCCn1c2c(c(=N)c3c1CCC3)CCC2	SUMO Mot1 rescue 483.1 (no result: MsrA inhibitor)
C#CCOCCOCCOCCNc1nc(N2CCN(C(=O)CCCCCCCCCCNC(=O)Cn3cc(CCCCCN)nn3)CC2)nc(N2CCN(C(=O)CCCCCCCCCCNC(=O)[C@H]([C@@H](C)CC)n3cc(CCCCN=C(N)N)nn3)CC2)n1	PKA-R2B activ 21 (no result: MsrA inhibitor)
OC(c1ccccc1)(c1ccccc1)C1CCN(CCCOc2ccc(-c3cncnc3)cc2)CC1	none (no result: MsrA act, SUMO Mot1 rescue, PKA-R2B activ, PKA-R1A activ)
CCOC(=O)c1cc(-c2ccc(/C=N\n3cnnc3)o2)ccc1Cl	MsrA inhibitor 5.6
CCCCCCCCN1C(=O)[C@@H](CC(=O)NCC23CC4CC(CC(C4)C2)C3)C[C@@]2(C(=O)OC)C1=C[C@H](C1CCCC1)O[C@@H]2C	none (no result: MsrA act, SUMO Mot1 rescue, PKA-R2B activ, PKA-R1A activ)
COc1ccc(S(=O)(=O)N2CCCC(C(=O)NCCN3CCOCC3)C2)cc1C (stereo unspecified)	SUMO Mot1 rescue 318
Cc1ccc(C(=O)Nc2cc3[nH]c(=O)oc3cc2C)cc1	SUMO Mot1 rescue 303.0
CCOC(=O)c1nn(-c2ccc3c(c2)OCO3)cc1O	MsrA inhibitor 5.9
CCCCCC(=O)C(=O)c1ccc(O)cc1O	MsrA inhibitor 4.6
COc1cc2c(cc1OC)C(C)N(C(=O)C1COc3ccccc3O1)CC2 (stereo unspecified)	SUMO Mot1 rescue 755
COc1cccc(C(=O)NC2CCCN(C3Cc4ccccc4C3)C2)c1OC (stereo unspecified)	none
O=C(N/N=C/c1ccc(Cl)cc1)c1ccc2c(c1)OCO2	none
CC(=O)[C@@]1(O)Cc2c(O)c3c(c(O)c2[C@H](O[C@H]2C[C@H](N)[C@H](O)[C@H](C)O2)C1)C(=O)c1ccccc1C3=O	MsrA inhibitor 4.6 (no result: SUMO Mot1 rescue, PKA-R2B activ, PKA-R1A activ)
Cc1ccc(Nc2nc(N)c([N+](=O)[O-])c(NCCO)n2)cc1	none (no result: PKA-R2B activ, PKA-R1A activ)
COc1ccc(C2O[C@@H](C)[C@@H]3C(=O)N4CCc5c([nH]c6ccccc56)[C@@H]4C[C@@H]3N2C)cc1 (stereo partly specified)	none (no result: MsrA act, SUMO Mot1 rescue, PKA-R2B activ, PKA-R1A activ)
COc1cccc(OCc2cc(/C=N/Nc3ccc(C(=O)O)cc3)ccc2OC)c1	none
CCCCNc1cccc2c1S(=O)(=O)N[C@@H](CC(C)C)CO2	none (no result: MsrA act, SUMO Mot1 rescue, PKA-R2B activ, PKA-R1A activ)
CC1CCCN(CCCOc2ccc(Cl)cc2Br)C1 (stereo unspecified)	SUMO Mot1 rescue 482
CSc1ccc(CN2CCC(N3CC(C)OC(C)C3)CC2)cc1 (stereo unspecified)	SUMO Mot1 rescue 285
O=C(NC1CCCC1)[C@@H]1CCCN1C(=O)[C@@H](NS(=O)(=O)c1ccc(F)cc1F)C1CCCCC1	none (no result: MsrA act, SUMO Mot1 rescue, PKA-R2B activ, PKA-R1A activ)
Cc1cc(NCCN2CCOCC2)n2nc(C)c(-c3ccccc3)c2n1	none
COc1ccc(CNC(=O)Cn2nc(Cc3cccnc3)c3ccccc3c2=O)cc1	SUMO Mot1 rescue 438.9
CC1(C(=O)NCc2ccccc2)CSCC(=O)N1CC(F)(F)F (stereo unspecified)	none (no result: MsrA act, SUMO Mot1 rescue, PKA-R2B activ, PKA-R1A activ)
N#Cc1nccnc1S(=O)(=O)c1cccs1	SUMO Mot1 rescue 361 (no result: MsrA act, PKA-R2B activ, PKA-R1A activ)
Cc1nc(C)c(C(=O)N(c2ccccc2F)C(C(=O)NCC2CCCO2)c2ccccc2)s1 (stereo unspecified)	none
O=S1(=O)N[C@H](c2ccccc2)C[C@H](c2ccc(C(F)(F)F)cc2)O1	none
O=S(=O)(Cc1ccc(Cl)cc1)c1ncc(CO)n1Cc1ccccc1	SUMO Mot1 rescue active
O=C(CS(=O)c1ccc(F)cc1)Nc1ccccc1Cl (stereo unspecified)	SUMO Mot1 rescue active
O=C(Cn1nc(-c2ccc(Cl)cc2)c2ccccc2c1=O)NCC1CCCO1 (stereo unspecified)	SUMO Mot1 rescue 333.1
Cc1ccc(NC(=S)N2CCN(c3ccccn3)CC2)c(C)c1	SUMO Mot1 rescue 325

Source: PubChem
